{"source": "PubChem BioAssay (NCATS)", "key": {"[1]": {"experiment": "Cellular Toxicity (caspase-3) Hek293 (AID 664)", "conditions": "HEK293 caspase-3 activation, DMSO = 0%, 100 µM tamoxifen = 100%; at 92.2 µM (top of the series)", "in_short": "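qHTS, HEK293 (human embryonic kidney), 16 h cpd exposure in complete medium. Caspase-3/7 activation = luminescence increase; normalized to DMSO/100 uM tamoxifen; Hill-fit AC50.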"}, "[2]": {"experiment": "Cellular Toxicity (caspase-3) N2a (AID 665)", "conditions": "N2a cells, luminescence, normalized: DMSO 0%, 10 µM staurosporine 100%; series mostly up to 92.2 µM", "in_short": "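Caspase-3/7 activation, measured as increased luminescence from aminoluciferin release, is quantified in mouse N2a cells exposed to compounds for 16 h. Values are normalized to DMSO and 10 uM staurosporine, with AC50 derived by Hill modelling.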"}, "[3]": {"experiment": "Cellular Toxicity (caspase-3) NIH 3T3 (AID 666); also: potency is read from the fitted curve at half-maximal effect", "conditions": "NIH 3T3 caspase-3 activation, apoptosis/toxicity; series mostly up to 92.2 µM", "in_short": "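Cells were plated at 1000 per well and incubated 5 hr at 37°C, then compound was added for 16 hr. Caspase-Glo 3/7 reagent followed for 20 min at room temperature before luminescence was read.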"}, "[4]": {"molecular_target": "Guanine nucleotide-binding protein G(i) subunit alpha-1 (Homo sapiens) (UniProt P63096)", "sequence (P63096 whole entry, looked up)": "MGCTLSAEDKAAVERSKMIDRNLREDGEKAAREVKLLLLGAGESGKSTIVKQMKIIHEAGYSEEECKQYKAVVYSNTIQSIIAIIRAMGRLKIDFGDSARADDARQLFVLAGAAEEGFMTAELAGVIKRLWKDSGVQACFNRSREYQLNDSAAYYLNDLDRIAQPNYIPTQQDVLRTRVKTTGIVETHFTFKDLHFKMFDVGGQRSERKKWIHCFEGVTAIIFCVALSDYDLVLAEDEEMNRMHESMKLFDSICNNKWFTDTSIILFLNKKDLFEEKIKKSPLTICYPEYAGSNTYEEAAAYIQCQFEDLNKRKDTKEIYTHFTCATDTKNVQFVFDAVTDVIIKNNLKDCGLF", "experiment": "qHTS Assay for Inhibitors of RGS12 GoLoco Motif Activity (Green Fluorophore) (AID 879);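 also: negative values mean loss of peptide binding seen as reduced polarization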", "conditions": "Galphai1/FITC-RGS12 GoLoco peptide, fluorescence polarization; series mostly up to 57.1 µM", "in_short": "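A drop in FITC polarization marked displacement of the FITC-tagged RGS12 GoLoco peptide (10 nM) from Gαi1 (50 nM). Compounds were incubated 10 min at room temperature in Tris pH 7.5 buffer containing 150 mM NaCl, 0.1 mM GDP and 0.05% NP40; unlabeled peptide titration served as control.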"}, "[5]": {"molecular_target": "Cytochrome P450 3A4 (Homo sapiens) (UniProt P08684)", "sequence (P08684 whole entry, looked up)": "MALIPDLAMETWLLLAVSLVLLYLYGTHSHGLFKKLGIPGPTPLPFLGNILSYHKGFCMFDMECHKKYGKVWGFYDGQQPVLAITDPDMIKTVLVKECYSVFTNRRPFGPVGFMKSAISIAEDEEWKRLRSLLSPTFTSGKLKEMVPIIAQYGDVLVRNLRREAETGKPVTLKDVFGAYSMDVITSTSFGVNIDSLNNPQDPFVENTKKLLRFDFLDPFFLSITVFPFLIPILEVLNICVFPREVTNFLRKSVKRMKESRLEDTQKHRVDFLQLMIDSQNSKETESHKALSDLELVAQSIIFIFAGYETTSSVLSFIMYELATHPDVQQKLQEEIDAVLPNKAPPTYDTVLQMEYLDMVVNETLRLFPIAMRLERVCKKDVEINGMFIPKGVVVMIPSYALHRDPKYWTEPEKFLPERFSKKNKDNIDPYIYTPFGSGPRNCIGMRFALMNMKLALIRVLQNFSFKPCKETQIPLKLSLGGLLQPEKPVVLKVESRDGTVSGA", "experiment": "qHTS Assay for Inhibitors and Substrates of Cytochrome P450 3A4 (AID 884); also: nearly all actives have a fitted effect of over 50% in size", "conditions": "recombinant CYP3A4, Luciferin-PPXE luminescence; series mostly up to 57.1 µM", "in_short": "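Luminescent readout of luciferin produced by CYP3A4 (20 nM) dealkylation of Luciferin-PPXE, 25 uM (its KM). NADPH-driven reaction ran 60 min at RT after 10 min compound preincubation; data scaled to 57 uM ketoconazole as 100% inhibition.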"}, "[6]": {"molecular_target": "Cytochrome P450 2C9 (Homo sapiens) (UniProt P11712)", "sequence (P11712 whole entry, looked up)": "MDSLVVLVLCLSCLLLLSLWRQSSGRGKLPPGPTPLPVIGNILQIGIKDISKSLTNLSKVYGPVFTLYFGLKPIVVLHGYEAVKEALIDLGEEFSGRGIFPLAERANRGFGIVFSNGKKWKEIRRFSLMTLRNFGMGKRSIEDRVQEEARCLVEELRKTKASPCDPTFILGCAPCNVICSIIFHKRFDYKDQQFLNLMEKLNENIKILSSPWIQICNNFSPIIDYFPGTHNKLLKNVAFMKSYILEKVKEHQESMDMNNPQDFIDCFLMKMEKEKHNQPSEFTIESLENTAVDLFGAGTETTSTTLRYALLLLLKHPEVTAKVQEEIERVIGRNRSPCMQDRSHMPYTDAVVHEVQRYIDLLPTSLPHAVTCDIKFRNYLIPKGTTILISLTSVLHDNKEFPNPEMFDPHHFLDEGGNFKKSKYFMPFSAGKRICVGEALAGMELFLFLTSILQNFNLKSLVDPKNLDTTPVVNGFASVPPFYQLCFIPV", "experiment": "qHTS Assay for Inhibitors and Substrates of Cytochrome P450 2C9 (AID 883); also: nearly all actives have a fitted effect of over 60% in size", "conditions": "recombinant CYP2C9, luciferin-H luminescence, 60 min; series mostly up to 25.6 µM", "in_short": "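Human CYP2C9 (10nM) with Luciferin-H at 100uM (its KM) in 25mM KPO4; compound preincubated 10 min at 37C, then NADPH regeneration for 60 min at 37C. Luciferin read by luminescence after detection reagent; normalized to 57uM sulphaphenazole as full inhibition.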"}, "[7]": {"molecular_target": "Cytochrome P450 3A4 (Homo sapiens) (UniProt P08684)", "experiment": "qHTS Assay for Activators of Cytochrome P450 3A4 (AID 885); also: nearly all actives have a fitted effect of over 65% in size", "conditions": "recombinant CYP3A4, Luciferin-PPXE luminescence, 60 min; series mostly up to 57.1 µM", "in_short": "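Luminescent readout of luciferin formed from 25 uM Luciferin-PPXE (KM level) by 20 nM CYP3A4 in 200 mM KPO4, with 60 min NADPH-driven reaction at room temperature after 10 min compound exposure. Ketoconazole (57 uM) defined 100% inhibition.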"}, "[8]": {"experiment": "qHTS Assay for Identification of Small Molecule Antagonists for NFkB Signaling Pathway (AID 895; active = well fitted inhibition curve with a large enough effect in the signal ratio, with a control signal flat, not every such curve was filed as active; the % refers to the signal ratio)", "conditions": "NFkB beta-lactamase reporter cells, FRET ratio 460/530, stimulated with 10 pM TNF alpha; series mostly up to 38.3 µM", "in_short": "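ME-180 NFkB-bla cells (beta-lactamase under NFkB response element), plated overnight, treated with compound then 10 pM TNF alpha (about EC50) for 5 hrs at 37 C. LiveBLAzer FRET read at 460/530 nm emission, 405 nm excitation.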"}, "[9]": {"molecular_target": "Cytochrome P450 2D6 (Homo sapiens) (UniProt P10635)", "sequence (P10635 whole entry, looked up)": "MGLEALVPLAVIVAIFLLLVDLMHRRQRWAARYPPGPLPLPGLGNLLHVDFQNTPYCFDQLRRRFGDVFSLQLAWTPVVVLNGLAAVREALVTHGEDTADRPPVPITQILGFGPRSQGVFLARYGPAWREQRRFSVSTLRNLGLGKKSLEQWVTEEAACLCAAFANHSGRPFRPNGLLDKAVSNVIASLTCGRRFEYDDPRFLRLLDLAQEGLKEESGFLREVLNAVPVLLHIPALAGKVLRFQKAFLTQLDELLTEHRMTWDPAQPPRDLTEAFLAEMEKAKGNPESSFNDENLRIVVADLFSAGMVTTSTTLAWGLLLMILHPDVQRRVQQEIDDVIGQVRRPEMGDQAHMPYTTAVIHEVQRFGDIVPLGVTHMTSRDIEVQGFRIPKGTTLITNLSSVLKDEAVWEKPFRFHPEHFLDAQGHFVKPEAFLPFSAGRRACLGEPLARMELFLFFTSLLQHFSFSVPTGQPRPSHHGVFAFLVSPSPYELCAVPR", "experiment": "qHTS Assay for Inhibitors and Substrates of Cytochrome P450 2D6 (AID 891); also: potency is read from the fitted curve at half-maximal effect; nearly all actives have a fitted effect of over 60% in size", "conditions": "recombinant CYP2D6, luciferin-ME EGE luminescence; series mostly up to 57.1 µM", "in_short": "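Luminescent read-out of luciferin formed by 5 nM human CYP2D6 demethylating 30 uM Luciferin-ME EGE (Km level) over 60 min at room temperature after NADPH regeneration addition. Data normalized to full inhibition by 1.43 uM quinidine.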"}}, "note": "A number with no mark means an inactive call. Inconclusive results are not listed. Entries that show only a call come without a potency. Active and inactive are the calls of the source. Unless noted, calls follow the shape of the dose curve; as a rule, active = well fitted curve in the direction sought with a large enough effect; inconclusive = small, poorly fitted or top-dose-only effect, or another doubt; inactive = no such curve, though single readings can be large; an effect the other way counts as inactive or inconclusive."}
{"compound": "CCc1cc(C(N)=S)ccn1", "values": [{"measurement": "caspase-3 activation", "setting": "[1]", "result": -3.96, "unit": "%"}, {"measurement": "outcome", "setting": "[2]", "result": "inactive"}, {"measurement": "Potency", "setting": "[3]", "result": "inactive"}]}
{"compound": "CC(=O)[C@H]1CC[C@H]2[C@@H]3CCC4=CC(=O)CC[C@]4(C)[C@H]3CC[C@]12C", "values": [{"measurement": "caspase-3 activation", "setting": "[1]", "result": "154% (active)"}, {"measurement": "outcome", "setting": "[2]", "result": "inactive"}, {"measurement": "Potency", "setting": "[3]", "result": "inactive"}, {"measurement": "outcome", "setting": "[4]", "result": "inactive"}, {"measurement": "outcome", "setting": "[5]", "result": "inactive"}]}
{"compound": "Cc1ncc([N+](=O)[O-])n1CCO", "values": [{"measurement": "caspase-3 activation", "setting": "[1]", "result": -0.402, "unit": "%"}, {"measurement": "outcome", "setting": "[2]", "result": "inactive"}, {"measurement": "Potency", "setting": "[3]", "result": "inactive"}, {"measurement": "outcome", "setting": "[5]", "result": "inactive"}]}
{"compound": "CCn1cc(C(=O)O)c(=O)c2cc(F)c(N3CCNCC3)nc21", "values": [{"measurement": "outcome", "setting": "[6]", "result": "inactive"}, {"measurement": "outcome", "setting": "[5]", "result": "inactive"}]}
{"compound": "CC1=NN(c2ccccc2)C(=O)C1", "values": [{"measurement": "caspase-3 activation", "setting": "[1]", "result": 1.55, "unit": "%"}, {"measurement": "outcome", "setting": "[2]", "result": "inactive"}, {"measurement": "Potency", "setting": "[3]", "result": "inactive"}, {"measurement": "outcome", "setting": "[7]", "result": "inactive"}]}
{"compound": "CC[C@H](C)C(=O)O[C@H]1C[C@@H](C)C=C2C=C[C@H](C)[C@H](CC[C@@H]3C[C@@H](O)CC(=O)O3)[C@H]21", "values": [{"measurement": "caspase-3 activation", "setting": "[1]", "result": -1.73, "unit": "%"}, {"measurement": "outcome", "setting": "[2]", "result": "inactive"}, {"measurement": "Potency", "setting": "[3]", "result": "inactive"}]}
{"compound": "N[C@@H](Cc1ccc(O)c(O)c1)C(=O)O", "values": [{"measurement": "outcome", "setting": "[4]", "result": "inactive"}, {"measurement": "Potency", "setting": "[8]", "result": "inactive"}]}
{"compound": "C[C@]12C=CC(=O)C=C1CC[C@@H]1[C@@H]2C(=O)C[C@@]2(C)[C@H]1CC[C@]2(O)C(=O)CO", "values": [{"measurement": "caspase-3 activation", "setting": "[1]", "result": -0.65, "unit": "%"}, {"measurement": "outcome", "setting": "[2]", "result": "inactive"}, {"measurement": "Potency", "setting": "[3]", "result": "inactive"}]}
{"compound": "COc1ccc2cc3[n+](cc2c1OC)CCc1cc2c(cc1-3)OCO2", "values": [{"measurement": "caspase-3 activation", "setting": "[1]", "result": 4.12, "unit": "%"}, {"measurement": "outcome", "setting": "[2]", "result": "inactive"}, {"measurement": "Potency", "setting": "[3]", "result": "inactive"}, {"measurement": "outcome", "setting": "[7]", "result": "inactive"}, {"measurement": "Potency", "setting": "[9]", "result": "2.51 µM (active)"}]}
{"compound": "CN(C)c1ccc(C(=C2C=CC(=[N+](C)C)C=C2)c2ccc(N(C)C)cc2)cc1", "values": [{"measurement": "Potency", "setting": "[3]", "result": "31.6 µM (active)"}, {"measurement": "outcome", "setting": "[7]", "result": "inactive"}]}
{"compound": "Cc1cc(NS(=O)(=O)c2ccc(N)cc2)no1", "values": [{"measurement": "caspase-3 activation", "setting": "[1]", "result": 1.7, "unit": "%"}, {"measurement": "outcome", "setting": "[2]", "result": "inactive"}, {"measurement": "Potency", "setting": "[3]", "result": "inactive"}]}
{"compound": "Cc1ccc(S(=O)(=O)N[C@@H](Cc2ccccc2)C(=O)CCl)cc1", "values": [{"measurement": "outcome", "setting": "[4]", "result": "inactive"}]}
